{"source": "PubChem BioAssay (Tox21)", "note": "Active and inactive are the calls of the source. Where a call stands in place of a potency, no number is given. Calls follow the shape of the dose curve; as a rule, active = well fitted inhibition curve with a large enough effect in the repeat runs (not every such curve was filed as active); inconclusive = weak or mixed curves; inactive = flat fitted curve, though single readings scatter.", "data": [{"biological_target": "Thyrotropin-releasing hormone receptor (Homo sapiens) (UniProt P34981)", "sequence (P34981 whole entry, looked up)": "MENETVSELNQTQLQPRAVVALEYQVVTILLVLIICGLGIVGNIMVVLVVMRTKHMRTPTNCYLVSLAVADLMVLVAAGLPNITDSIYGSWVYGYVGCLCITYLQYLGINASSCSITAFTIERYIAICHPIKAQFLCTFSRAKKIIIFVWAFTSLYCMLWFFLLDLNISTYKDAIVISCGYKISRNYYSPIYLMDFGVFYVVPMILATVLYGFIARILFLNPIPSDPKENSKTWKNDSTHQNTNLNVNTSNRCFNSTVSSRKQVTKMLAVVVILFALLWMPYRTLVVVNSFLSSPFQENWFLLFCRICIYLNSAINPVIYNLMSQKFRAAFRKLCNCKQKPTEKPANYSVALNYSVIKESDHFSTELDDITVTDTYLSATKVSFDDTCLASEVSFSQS", "test": "qHTS assay to identify small molecule antagonists of the thyrotropin-releasing hormone receptor (TRHR) signaling pathway (AID 1346877)", "settings": "TRHR-HEK293, TRH-induced calcium fluorescence, antagonist mode; series mostly up to 51.3 µM", "from_the_text": "National Center for Advancing Translational Sciences [NCATS]\nNIH Chemical Genomics Center [NCGC]\nU.S. Environmental Protection Agency [EPA]\nNational Institutes of Environmental Health Sciences [NIEHS]\nNational Toxicology Program [NTP]\nU.S. Food and Drug Administration [FDA]\nThyrotropin-releasing hormone (TRH) receptor (TRHR) is a G-protein-coupled receptor which binds the tripeptide thyrotropin releasing hormone. TRHR is found in the brain and, when bound by TRH, acts (through phospholipase C) to increase intracellular inositol trisphosphate. It plays a crucial role in the anterior pituitary where it controls the synthesis and secretion of thyroid stimulating hormone and prolactin. The TRHR-Hek293 assay is a cell-based assay, and it has the potential to screen G protein-coupled receptors. A compound/drug can either activate (agonist) or suppress (antagonist) GPCRs that can be monitored by levels of intracellular calcium. In this assay, the Tox21 10K compound library was screened to identify potential TRHR antagonists.\nTox21 Assay Protocol Summary:\nThe TRHR-Hek293 cells were dispensed at 1500cells/4uL/well in 1536-well black-clear bottom plates using a Multidrop dispenser. After the assay plates were incubated at a 37 C/5% CO2 incubator for 18 hours, 4 uL of Dye-Loading Solution was added to each well. The plates were incubated at 37 C for 2 hours. For agonist mode, 23 nL of compounds dissolved in DMSO, positive controls or DMSO only was transferred to the assay plate by a pin tool. The fluorescence intensity in the plates was measured using FDSS 7000EX kinetic plate reader for 3 min at 1 sec intervals. For antagonist mode, 23 nL of compounds dissolved in DMSO, positive controls or DMSO only was transferred to the assay plate by a pin tool. After 5 min incubation at room temperature, 1 uL of TRH was added on the top of the cell/compound mixtures to achieve a final agonist concentration of 1 nM. The fluorescence intensity in the plates was measured using FDSS 7000EX kinetic plate reader for 3 min at 1 sec intervals. Each test compound was measured at 15 concentrations and in triplicates.", "values": [{"smiles": "Oc1c(Cl)ccc(Cl)c1Cl", "Potency": "inactive"}, {"smiles": "CC/C(=C(/CC)c1ccc(O)cc1)c1ccc(O)cc1", "Potency": "inactive"}, {"smiles": "Cc1ccc([N+](=O)[O-])c(C)c1", "Potency": "inactive"}, {"smiles": "OC[C@H]1O[C@@H]2O[C@H]3[C@H](O)[C@@H](O)[C@@H](O[C@H]4[C@H](O)[C@@H](O)[C@@H](O[C@H]5[C@H](O)[C@@H](O)[C@@H](O[C@H]6[C@H](O)[C@@H](O)[C@@H](O[C@H]7[C@H](O)[C@@H](O)[C@@H](O[C@H]1[C@H](O)[C@H]2O)O[C@@H]7CO)O[C@@H]6CO)O[C@@H]5CO)O[C@@H]4CO)O[C@@H]3CO", "Potency": "inactive"}, {"smiles": "CCCCCCCCCCCCCO", "Potency": "inactive"}, {"smiles": "IC(I)I", "Potency": "inactive"}, {"smiles": "[O-]/[N+](=N\\O)c1ccccc1", "Potency": "inactive"}, {"smiles": "Clc1ccc(Sc2cc(Cl)c(Cl)cc2Cl)cc1", "Potency": "inactive"}, {"smiles": "CC(C)=CCO", "Potency": "inactive"}, {"smiles": "COc1cc([C@H]2Oc3cc([C@H]4Oc5cc(O)cc(O)c5C(=O)[C@@H]4O)ccc3O[C@@H]2CO)ccc1O", "Potency": "inactive"}, {"smiles": "NCCS(=O)(=O)O", "Potency": "inactive"}, {"smiles": "O=[Se](O)O", "Potency": "inactive"}, {"smiles": "C[C@]12CC[C@@H]3c4ccc(O)cc4CC[C@H]3[C@@H]1CC[C@@H]2O", "Potency": "inactive"}, {"smiles": "ClC/C=C/CCl", "Potency": "inactive"}, {"smiles": "CC/C=C\\C/C=C\\C/C=C\\CCCCCCCC(=O)O", "Potency": "inactive"}, {"smiles": "CC(=O)OC(C)C", "Potency": "inactive"}, {"smiles": "CCCCCC=O", "Potency": "inactive"}, {"smiles": "Cc1ccc(C(C)(C)C)c(O)c1", "Potency": "inactive"}, {"smiles": "CC(=O)Oc1ccc(C(c2ccc(OC(C)=O)cc2)c2ccccn2)cc1", "Potency": "inactive"}, {"smiles": "O=C(O)CCCC(=O)O", "Potency": "inactive"}, {"smiles": "CN(C)CCCN1c2ccccc2Sc2ccc(Cl)cc21", "Potency": "inactive"}, {"smiles": "C=C1C[C@H]2[C@@H]3C=C(C)C4=CC(=O)CC[C@]4(C)[C@H]3CC[C@]2(C)[C@@]1(OC(C)=O)C(C)=O", "Potency": "inactive"}, {"smiles": "Cc1ccc2c(c1)C(=O)OC2=O", "Potency": "inactive"}, {"smiles": "Cc1ccc(C(C)(C)C)cc1", "Potency": "inactive"}, {"smiles": "CC1(C)C(C=C(Cl)Cl)C1C(=O)OCc1cccc(Oc2ccccc2)c1", "note": "(stereo not given)", "Potency": "inactive"}, {"smiles": "O=C(O)c1ccc(O)cc1", "Potency": "inactive"}, {"smiles": "CC(=O)Nc1ccc2c(c1)Cc1cc(NC(C)=O)ccc1-2", "Potency": "inactive"}, {"smiles": "Cc1cccc(Nc2ccccc2C(=O)O)c1C", "Potency": "inactive"}, {"smiles": "COCCOCCOCCO", "Potency": "inactive"}, {"smiles": "CCC/C=C/C=O", "Potency": "inactive"}, {"smiles": "CCC(Cc1c(I)cc(I)c(N)c1I)C(=O)O", "note": "(stereo not given)", "Potency": "inactive"}, {"smiles": "C=CCOC(=O)C(=C)C", "Potency": "inactive"}, {"smiles": "CNC[C@H](O)c1ccc(O)c(O)c1", "Potency": "inactive"}, {"smiles": "Cc1ccc(S(=O)(=O)O)cc1C", "Potency": "inactive"}, {"smiles": "C/C=C/C(=O)N(CC)c1ccccc1C", "Potency": "inactive"}, {"smiles": "C=CN1CCCC1=O", "Potency": "inactive"}, {"smiles": "CCCCCCCC/C=C\\CCCCCCCC(=O)O", "Potency": "inactive"}, {"smiles": "CN1CCOCC1", "Potency": "inactive"}, {"smiles": "C=C[C@H]1CN2CC[C@H]1C[C@H]2[C@H](O)c1ccnc2ccc(OC)cc12", "Potency": "inactive"}, {"smiles": "O=C(O)COCCN1CCN(C(c2ccccc2)c2ccc(Cl)cc2)CC1", "note": "(stereo not given)", "Potency": "inactive"}]}]}
